Here are results for eight compounds from PubChem BioAssay AID504546 (Broad Institute, 2011).

Inconclusive results are not listed. The source made the active and inactive calls.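 The calls were made as follows: active = every repeat run fits a falling-signal curve with half-maximal potency within ten times top tested dose; inconclusive = runs disagree, or flat moderate drop, or poor fit; inactive = every run inactive, including signal moving upward.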

The nature of the assay: ADP-Glo luciferase signal interference – biochemical, luminescence, cherry-picked samples, set 2, artefact control for CDK5 inhibitor project, dose response (AID 504546). Conditions: ADP-Glo detection reagent counter screen, 5 uM ADP; series mostly up to 30 µM. For orientation: In ADP-Glo the light output rises with the ADP produced.
As to `COc1cc2c(ccc3c4cc(OC)c(OC)cc4c[n+](C)c23)cc1O`, the compound was called inactive. The value for `N#Cc1cn(C2OC(CO)C(O)C2O)c2ncnc(N)c12` (stereo not drawn) was “inactive”. The value for `N#Cc1c(Br)n(C2OC(CO)C(O)C2O)c2ncnc(N)c12` (stereo not drawn) was “inactive”; that for `Nc1ccc(CC2=NCCN2)cc1` was “inactive”. The value for `NC(=O)c1cn(C2OC(CO)C(O)C2O)c2ncnc(N)c12` (stereo not drawn) was “inactive”. Regarding `NC(=O)c1c(Br)n(C2OC(CO)C(O)C2O)c2ncnc(N)c12` (stereo not drawn), the result was inactive.

Regarding `O=C1Nc2ccccc2/C1=C/c1cnc[nH]1`, the result was inactive. The value for `Nc1ncnc2c1ccn2[C@@H]1O[C@H](CO)[C@@H](O)[C@H]1O` was “inactive”.
